# Records with an inconclusive call do not appear. A call without a number means that no potency is given here. Activity calls are given as the source filed them. Calls come from the whole dose curve; as a rule, active = well fitted inhibition curve with a large enough effect; inconclusive = small, poorly fitted or top-dose-only effect; inactive = flat fitted curve, though single readings scatter.
# Test system: MKL-1
# Assay: qHTS assay to identify novel small-molecules to repurpose for Merkel cell carcinoma treatment (AID 1296009); note: nearly all actives have a fitted effect of over 60% in size
# Conditions: MCC and control cell lines, CellTiter-Glo viability, 72 h; series mostly up to 46 µM
# Outline: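 Cells exposed to NPC (8-point) and MIPE (11-point) compound dilutions for 72 hr at 37 degree celsius; viability read by CellTiter-Glo luminescence, normalized to no-cell and DMSO in-plate controls.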
SMILES,Potency,"activity change, negative = cytotoxicity"
CCN(Cc1ccncc1)C(=O)C(CO)c1ccccc1 (stereo unspecified),inactive,
NC(=O)c1cn(Cc2c(F)cccc2F)nn1,inactive,
CCCCCN(CCCCC)C(=O)C(CCC(=O)O)NC(=O)c1ccc(Cl)c(Cl)c1 (stereo unspecified),inactive,
O=C1CC2(CCCC2)CC(=O)N1CCCCN1CCN(c2ncccn2)CC1,inactive,
NC(Cc1ccc(Cl)cc1)C(=O)O (stereo unspecified),,8.15% [at 0.597 µM] (inactive)
CCCN(CCC)CCc1cccc2c1CC(=O)N2,inactive,
O=C(O)CN(CCOCCOCCN(CC(=O)O)CC(=O)O)CC(=O)O,,14.4% [at 0.597 µM] (inactive)
CCN(CC)CCNC(=O)c1ccc(NC(C)=O)cc1,inactive,
CCCN(CCC)C(=O)C(CCC(=O)O)NC(=O)c1ccccc1 (stereo unspecified),inactive,
O=C(O)CCCCCCCC(=O)O,inactive,
Cc1ccc(/C(=C\CN2CCCC2)c2ccccn2)cc1,inactive,
CC(=O)OCC1=C(C(=O)O)N2C(=O)[C@@H](NC(=O)Cc3cccs3)[C@H]2SC1,inactive,
COc1cc(Cc2cnc(N)nc2N)cc(OC)c1OC,inactive,
CCCNC(C)C(=O)Nc1ccccc1C (stereo unspecified),inactive,
CNC1(C)C2CCC(C2)C1(C)C (stereo unspecified),inactive,
Cc1scc2c1N(C(=O)CN1CCN(C)CC1)c1ccccc1NC2=O,inactive,
CCCOc1ccccc1-c1nc2n[nH]nc2c(=O)[nH]1,inactive,
CC(C)NNC(=O)c1ccncc1,inactive,
Nc1c2c(nc3ccccc13)CCCC2O (stereo unspecified),inactive,
NC(=O)c1ncn([C@@H]2O[C@H](CO)[C@@H](O)[C@H]2O)c1O,inactive,
Cc1nc2c([nH]1)c(=O)n(C)c(=O)n2Cc1ccco1,inactive,

# Reference: PubChem BioAssay (NCATS)
